Assay outcomes: PubChem BioAssay, several laboratories
Autofluor 339: intrinsic fluorescence of library compounds, ex339/em460 – biochemical, MLSMR library, data from DPM-DC assay, artefact control, profiling panel; 65,000 compounds, 5.5% hits; compound autofluorescence, ex339/em460 nm, NADH buffer; hits give high values; 1 = no-compound wells, NADH background; fluorescence fold increase at 10 µM; AID 709;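 active = at 10 µM, mean starting fluorescence two-fold or more over control wells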;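 note: signal is the first read of a kinetic run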
BAP1 inh: human BAP1 deubiquitinase inhibition; calls only at 20 µM; 72,000 compounds, 0.48% hits; recombinant BAP1, Ub-AMC hydrolysis fluorescence kinetic; hits give low values;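 active = activity remaining at or below 50% of control, provided the compound also passes the data quality filters; inactive = the rest, including low values that fail the filters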;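 note: 100% = DMSO wells rate and 0% = substrate alone blank rate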
WNV protease inh: inhibitors of West Nile virus NS2B-NS3 protease; P06935; WNV NS2B-NS3 protease, fluorogenic substrate Ex360/Em465; hits give low values; z-score (concentration not given with the values); 65,000 compounds, 0.18% hits; AID 577; in the data active = z-score below about -3
Target sequence (P06935 1371-1501 limits assumed): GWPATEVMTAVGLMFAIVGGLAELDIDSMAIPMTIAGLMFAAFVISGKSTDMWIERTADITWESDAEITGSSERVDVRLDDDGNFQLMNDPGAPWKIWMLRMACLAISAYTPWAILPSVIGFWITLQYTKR
Target sequence (P06935 1502-1679 limits assumed): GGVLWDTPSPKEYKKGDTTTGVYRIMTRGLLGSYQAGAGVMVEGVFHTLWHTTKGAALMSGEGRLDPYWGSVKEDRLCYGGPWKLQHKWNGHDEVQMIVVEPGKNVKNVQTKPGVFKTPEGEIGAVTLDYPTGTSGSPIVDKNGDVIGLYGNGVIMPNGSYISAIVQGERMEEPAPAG
M1 ag: M1 muscarinic receptor agonism. CHO-M1 cells, Fluo-4 calcium fluorescence, agonist mode; hits give high values. B-score at 10 µM. 64,000 compounds, 3% hits;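 active = fluorescence rise, raw or as B-score row- and column-corrected plate score, outside the 99.7% band of its plate's samples, either direction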
M1 antag: M1 muscarinic receptor (rat) antagonism; B-score at 10 µM; P08482; AID 628; CHO-M1 cells, Fluo-4 calcium, ACh EC80 antagonist mode; hits give low values; 64,000 compounds, 3.4% hits;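 active = calcium fluorescence response, raw or row-and-column corrected B-score, differing from the plate sample mean either way at a set confidence level, mostly lower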
A340 absorber: compound absorbs light at 340 nm; compound absorbance at 340 nm, fold over control; fold change at 10 µM; 65,000 tested, under 10 active;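 active = at 10 µM dose, initial 340 nm absorbance at least 2 fold that of control wells; inactive = change under 2 fold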;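 note: initial absorbance extrapolated from kinetic A340 decline of NADH oxidation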
M1 ag confirm: confirmation of rat M1 muscarinic receptor agonists. CHO-M1 cells, Fluo-4 calcium fluorescence, agonist mode; actives lie on both sides. shares compounds with M1 ag. fluorescence change (max-min) at 10 µM. 1,700 compounds, 19% hits;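 active = fluorescence change differs from the solvent-only DMSO control mean at a set confidence level in both duplicate runs; inconclusive = differs from solvent-only control mean in just one of two runs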;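 note: an EC20 dose of acetylcholine follows compound addition during the same imaging run; raw fluorescence intensity difference in instrument units with no normalization to controls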
M4 agonist ctr: activates rat M4 receptor in counter-screen for M1 agonists; shares compounds with M1 ag; CHO M4/Gqi5 cells, Fluo-4 calcium fluorescence, agonist mode; actives lie on both sides; fluorescence change (max-min) at 10 µM; 1,700 compounds, 9% hits;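 active = fluorescence change differing from the plate's solvent-only control wells at 99.7% confidence in both duplicates, whether higher or lower; inconclusive = differs from solvent controls in only one of two duplicates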
Starred values were filed as active, the others as inactive; i = inactive; ? = inconclusive; . = no result given. Rows were chosen to be rich in hits. Some 9.7% of all compounds tested hit in one or more screens of this group.

SMILES	Autofluor 339	BAP1 inh	WNV protease inh	M1 ag	M1 antag	A340 absorber	M1 ag confirm	M4 agonist ctr
Cc1ccc(N(CCCCN2C(=O)c3ccccc3C2=O)C(=O)c2cccc(Cl)c2)cc1	.	i	.	.	.	.	.	.
Cc1cc(C)nc(/N=C2\NC(=O)CC(C(=O)O)N2CCc2c[nH]c3ccccc23)n1 (stereo not given)	1.1	i	-0.23	3.2*	-0.58	1.1	-17	-28
CCn1c(SCC(=O)N2CCCc3ccccc32)nnc1-c1cccs1	1	i	-0.12	-0.77	0.42	0.99	.	.
N#Cc1c(N)sc2c1CCCCCC2	1.1	i	0.24	-0.87	0.47	1.1	.	.
COCC(=O)Nc1ccc(N(C)C)cc1	1.1	i	-1.4	-2.9*	-0.015	1.1	-33*	-71
CC(C)OC(=O)c1cccc(C(=O)Nc2ccc(I)cc2)n1	.	i	.	.	.	.	.	.
CCC(C)NC(=O)c1c(N)n(/N=C/c2ccccn2)c2nc3ccccc3nc12 (stereo not given)	1.9	i	-0.3	0.0033	0.7	1.1	.	.
Clc1ccc(C(c2nnnn2C2CCCC2)N2CCSCC2)cc1 (stereo not given)	1.1	i	-1.1	8*	1	1	-19	?
Cc1nn(-c2ccccc2)c(C)c1C(=O)OC/C(O)=C(\C#N)c1nc2ccccc2[nH]1	1.1	.	2	2.9*	0.65	1	-21*	-53
COc1ccccc1C(c1nnnn1C(C)(C)C)N1CCN(C(=O)c2ccco2)CC1 (stereo not given)	1.1	i	1.2	0.33	-0.3	1	.	.
Cc1ccc(O)c(NC(=O)c2cccc(NC(=O)c3ccco3)c2)c1	1.1	i	-1.1	2.6*	0.68	1	-26*	-53
COc1ccc(C2C=C(c3ccccc3)Nc3nc(CCCO)nn32)cc1 (stereo not given)	4.9*	.	1	9.3*	0.059	1.1	72*	37
O=C(Nc1ccc(F)cc1)N(Cc1ccco1)Cc1cc2cc3c(cc2[nH]c1=O)OCO3	2.7*	.	0.81	-2.5*	0.79	1	-13	-22
O=C(C1=C(O)C(=O)N(CCN2CCOCC2)C1c1cccs1)c1cc2ccccc2o1 (stereo not given)	1.1	.	-0.65	-0.081	-0.34	1.1	.	.
COc1ccc(NC(=O)Nc2nonc2C)cc1	.	i	.	.	.	.	.	.
C=CCn1c(SCc2cccnc2)nnc1-c1ccncc1	1	i	1.8	-0.49	0.0057	1	.	.
CN(C)S(=O)(=O)c1cccc(-c2cn3ccccc3n2)c1	1.8	i	0.81	-0.095	-1.6	1	.	.
CCc1nc(N)c(C#N)c(-c2ccncc2)c1C	1.4	i	-0.12	0.26	-0.09	1	.	.
CN(C)c1ccc(C2C=C(c3ccc(Cl)cc3OC(F)F)Nc3ncnn32)cc1 (stereo not given)	1.6	i	-0.6	18*	0.012	1	85*	60
CCC(=O)NC(c1ccc(OC)c(OC)c1)c1ccc2cccnc2c1O (stereo not given)	.	i	.	.	.	.	.	.
COc1ccc(NC(C)=O)cc1NC(=O)CN1CCN(CC(=O)Nc2ccccc2Cl)CC1	1.1	i	0.2	4*	-0.035	1	?	-71
CCOc1ccc(NC(=O)c2cccc(Cl)c2)c([N+](=O)[O-])c1	.	i	.	.	.	.	.	.
O=C(c1ccco1)N1CCN(C(c2ccccn2)c2nnnn2C2CCCC2)CC1 (stereo not given)	1.1	i	0.59	0.44	0.95	0.99	.	.
Nc1ccc2oc(-c3ccc(-c4nc5ccc(N)cc5[nH]4)cc3)nc2c1	.	i	.	.	.	.	.	.
CCOC(=O)CNC(=O)CSc1nnc(-c2ccco2)n1N	1.1	i	-0.42	2.3*	1.2	1	-27*	-89*
SMILES	Autofluor 339	BAP1 inh	WNV protease inh	M1 ag	M1 antag	A340 absorber	M1 ag confirm	M4 agonist ctr
CCOC(=O)C(CC)n1cnc2c(nnn2-c2ccc(C)cc2)c1=O (stereo not given)	1	i	0.94	6.4*	0.53	0.97	-22	-71*
COC(=O)c1ccc(C(=O)OC)c(NC(=O)COC(=O)C23CC4CC(CC(O)(C4)C2)C3)c1	1.5	i	-0.63	5.3*	-1.7	0.96	-6.2	-22
CCCOC1CCCN(C(=O)c2cc(Cl)c(Cl)cc2C(=O)O)C1 (stereo not given)	1.1	i	0.09	37*	-3.4*	1	329*	-24
CCOCCCn1c(=S)[nH]c2cc(C(=O)N3CCC(C(N)=O)CC3)ccc2c1=O	1.1	i	1.1	-0.32	1.5	1	.	.
COc1ccc(OC)c(S(=O)(=O)N2CCC(C(=O)Nc3cccc(C(F)(F)F)c3)CC2)c1	1	i	-0.31	4.4*	-0.72	1	-12	-12
O=C(CN1CCN(c2ccccc2)CC1)Nc1ccc(-n2cnnn2)cc1	1.1	i	0.53	51*	-0.44	0.99	1.1	-36
Cc1ccc(Cn2c(=N)c(C(=O)NCc3ccco3)cc3c(=O)n4ccccc4nc32)cc1	1.9	.	0.47	-1.2	-2.3	1	.	.
Cc1cc(C)n2cc(CSCc3ccco3)nc2n1	1.4	i	0.43	-0.2	-0.32	0.98	.	.
Cc1ccc2nc(-c3cccc(NC(=O)c4ccco4)c3)[nH]c2c1	1.2	i	-1.6	7*	-0.0048	1	-28	-38
O=C(Nc1cccc(NC(=O)c2cccs2)c1)c1ccco1	1.1	i	0.03	2.2	-0.4	1.1	.	.
O=C(Cn1cnc2c(nnn2-c2ccc(F)cc2)c1=O)N1CCCc2ccccc21	1.1	i	0.96	-3.2*	0.44	0.99	16	-41
COC(=O)c1cccc(NC(=O)CSc2nnc(COc3ccc(C#N)cc3)n2-c2ccccc2)c1	1.1	i	-0.05	3.6*	-0.11	1	?	-49
Cc1nn(-c2ccccc2)c(Cl)c1C(=O)N1CCN(c2ncnc3c2cnn3-c2ccccc2)CC1	1.1	i	0.6	2.5*	-3.4*	0.99	-27*	-57
Cc1cc(C)c2cc(CN(Cc3ccc4c(c3)OCO4)Cc3nnnn3Cc3ccco3)c(=O)[nH]c2c1	1.1	i	-0.21	-0.38	0.18	1	.	.
CC(=O)N(Cc1cccnc1)Cc1cc2ccccc2[nH]c1=O	1.4	i	1.1	.	.	1.1	.	.
CCCCOC(=O)C(C#N)c1nc2ccccc2nc1N1CCN(Cc2ccc3c(c2)OCO3)CC1 (stereo not given)	1.3	i	-0.65	14*	-0.23	1.1	31	6.1
O=S(=O)(Nc1ccccn1)c1ccc(Cl)cc1	1.3	i	3	0.14	1.3	1	.	.
CCn1cc(C(=O)Nc2ccc3c(c2)OCCO3)c2cc(OC)c(OC)cc2c1=O	1.1	i	0.94	4.1*	-0.0093	1.1	?	-47
